# Among all 63,000 compounds or so, about 1,100 (1.7%) were called active. The sample as a whole holds a higher share of actives than the screen did. Measured potencies and affinities stand elsewhere. Unmarked numbers belong to inactive results.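 Rule for the calls: active = compounds whose percent cytotoxicity in the single-dose primary screen, scaled between solvent and toxic-drug controls, exceeds 50; inactive = the rest.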
# Test: viability loss of HPDE-C7K cells – cell-based, fluorescence, HTS, primary screen (AID 431);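 note: 0% = DMSO solvent wells and 100% = doxorubicin-treated wells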
# Conditions: HPDE-C7K KRASV12 cells, Alamar Blue viability, 48 h; at 10 µM; hits give high values
row,SMILES,cytotoxicity
1,COc1cc(C2C(C(=O)c3cccs3)=C(O)C(=O)N2c2cc(C)on2)ccc1O (stereo not drawn),14.5%
2,COC(=O)Cc1csc(N)n1,-19.5%
3,CCc1ccc(NC(=O)CSC2=C(C#N)C(c3ccco3)C3=C(CCCC3=O)N2)cc1 (stereo not drawn),8.2%
4,COc1ccc(NC(=O)CSc2nnc(-c3ccccc3)n2Cc2ccco2)c(OC)c1,-5.5%
5,O=S(=O)(Nc1nccs1)c1ccc2c(c1)OCCO2,5.1%
6,Cc1noc(C)c1CSc1ncnc2ccccc12,18.6%
7,CCn1c(SCC(=O)c2cc(OC)ccc2OC)nnc1C1CC1,4.1%
8,Cc1cc(=O)[nH]c(SCC(=O)N2CCN(C(c3ccccc3)c3ccccc3)CC2)n1,-3.1%
9,CCc1ccc(NC(=O)c2noc3c2CCCCC3)cc1,3.4%
10,N#Cc1nc(-c2ccc(F)cc2)oc1NCc1ccccc1,-1.5%
11,O=C(Nc1ccc2c(c1)OCO2)Nc1ccc(Br)cn1,21.3%
12,COC(=O)C1=C(C)N(C)C(C)=C(C(=O)OC)C1c1ccncc1,-1%
13,CCOC(=O)c1ccc(OCC(=O)c2ccc(O)cc2O)cc1,11.9%
14,CCc1nnc(NC(=O)CSc2nnc(-c3ccoc3C)n2-c2ccc(C)cc2)s1,-6.5%
15,O=C(CN1C(=O)COc2ccccc21)N(Cc1cccnc1)Cc1cccc(F)c1,-1.8%
16,COC(=O)c1sc(N)c(C(=O)OC)c1COC(=O)c1c(C)noc1C,56.4% (active)
17,COc1cc2c(cc1OC)C(C)N(C(=O)Cn1ncc3c1-c1ccccc1OC3)CC2 (stereo not drawn),-1.4%
18,CCOC(=O)C1=C(CSc2nc(C)ccc2C#N)OC(N)=C(C#N)C1c1cccc(OC)c1OC (stereo not drawn),57.6% (active)
19,O=C(Nc1ccc2ccccc2c1)c1cccnc1,0.5%
20,O=C(Nc1cnn(Cc2ccccc2)c1)c1cc2nc(-c3ccco3)cc(C(F)(F)F)n2n1,24.8%
21,COc1cccc(NC(=O)NC2CCN(Cc3nnnn3Cc3ccc(F)cc3)CC2)c1,-3.4%
22,CCCCNc1ncnc2c1cnn2-c1ccccc1,61.8% (active)
23,O=C(NCc1ccccc1Cl)C1CCN(S(=O)(=O)N2CCCCC2)CC1,-3.6%
24,CCOC(=O)CSC1=C(C#N)C(=O)NC(c2ccc(OC)c(OC)c2)S1 (stereo not drawn),70.5% (active)

row,SMILES,cytotoxicity
1,Nc1ccc(-c2nc3ccc(-c4nc5ccccc5o4)cc3[nH]2)cc1,66.5% (active)
2,COc1ccc(-n2nc(C(=O)NCC(=O)NCC3CCCO3)c3ccccc3c2=O)c(OC)c1 (stereo not drawn),0.7%
3,COc1ccc(C2C(C#N)=C(SC)NC3=C2C(=O)CC(C)(C)C3)cc1 (stereo not drawn),-1.7%
4,CCOc1ccc(CNC(=O)NS(=O)(=O)c2ccc(OC)cc2)cc1,-11.3%
5,CC(=O)Nc1cc2c(cc1C(=O)c1ccc(C)cc1)OCCO2,0.7%
6,Cc1c(C(=O)OC2CCCC2)[nH]c2c1C(=O)CC(c1ccco1)C2 (stereo not drawn),53.7% (active)
7,CCOC(=O)c1csc(NC(=O)c2ccccc2)n1,-0.2%
8,Cc1onc(-c2ccccc2Cl)c1C(=O)Oc1cc(N)n(S(=O)(=O)c2ccc(F)cc2)n1,36.8%
9,O=C(Nc1nc2ccccc2[nH]1)c1ccc(F)cc1,-12%
10,COc1cccc2sc(Nc3nc(-c4ccccn4)cs3)nc12,58.6% (active)
11,CCOc1ccc2nc(C(C)O)[nH]c2c1 (stereo not drawn),5.3%
12,Cc1nn(C)cc1C1C2=C(CC(C)(C)CC2=O)OC2=C1C(=O)CC(C)(C)C2,2.9%
13,C=CCNc1oc(Cc2cccc3ccccc23)nc1C#N,-8.6%
14,COc1ccccc1OCc1nc2c3c(-c4ccccc4)c(-c4ccccc4)oc3ncn2n1,9.1%
15,COc1ccc2c(c1OC)C(=O)N1c3ccccc3C(=O)N(c3ccccc3F)C21 (stereo not drawn),53.2% (active)
16,COc1cc2c(cc1OC)C(/C(C#N)=N\O)=NC(C)(C)C2,7%
17,COc1ccc(NC(=O)c2cc(-c3ccccc3OC)on2)cc1,38.7%
18,O=C1c2ccccc2NC(c2ccc(F)cc2)N1Cc1ccco1 (stereo not drawn),2.1%
19,CCOC(=O)c1oc2c(C)c(O)ccc2c(=O)c1-c1nncn1-c1ccccc1,-6.3%
20,Cc1ccc2cc(CN(CCCO)S(=O)(=O)c3cccc4nsnc34)c(=O)[nH]c2c1C,-8.7%
21,Cc1ccc(CCNC(=O)c2nnn(-c3cc(C)cc(C)c3)c2N)cc1,8.1%
22,Cc1ccc(C2CC(=O)Nc3cc4c(cc32)OCCO4)s1 (stereo not drawn),7.5%
23,CC1CCN(c2nc3c(c(=O)[nH]c(=O)n3C)n2Cc2ccccc2Cl)CC1,8.5%
24,N#C/C(C(N)=O)=c1/ccc2c(c1)N1C3=C(CCCC3)CC3CCCCC31N=2 (stereo not drawn),66.4% (active)

row,SMILES,cytotoxicity
1,COc1ccc(CCNC(=O)COc2ccc(S(=O)(=O)N3CCOCC3)cc2)cc1,8.2%
2,CCOc1cccc(OCCOCCN2CCCC2)c1,-6.3%
3,COCC(C)NC(=O)CCS(=O)(=O)c1nc(-c2ccc(OC)cc2)cc(C(F)(F)F)n1 (stereo not drawn),52.3% (active)
4,CC(C)Sc1nc(NCc2ccco2)c2c3c(sc2n1)COC(C)(C)C3,68.5% (active)
5,CC(NCCC(c1ccccc1)c1ccccc1)c1ccccc1 (stereo not drawn),90.2% (active)
6,CC1CCc2cc(F)ccc2N1C(=O)CCC(=O)O (stereo not drawn),-12.5%
7,CCNc1nc(NC(C)C)nc(N(C#N)Cc2ccccc2)n1,3%
8,Cn1c(-c2ccc3c(c2)OCO3)cnc1NCc1ccccc1,-4.5%
9,Cc1cccc(C)c1-n1nnnc1S(=O)(=O)Cc1ccccc1Cl,-1.5%
10,O=C(Nc1ccc2snnc2c1)N1CCN(c2ccccc2)CC1,-17.1%
11,CC(C)(C)C1CCC2(CC1)C(C#N)=C(SCC(=O)NC1CCCCC1)NC(=O)C2C#N (stereo not drawn),54.5% (active)
12,CC(C)(C)NC(=O)c1ccc2nccnc2c1,12.3%
13,COc1ccc(-n2c(N)c(C(=O)NCc3ccco3)c3nc4ccccc4nc32)c(OC)c1,5.2%
14,CCOC(=O)C1CCN(Cc2nc3ccccc3c(=O)n2-c2ccc(OCC)cc2)CC1,7.8%
15,Cc1cccc(-n2nnc(C(=O)Nc3ccc(F)cc3)c2N)c1,4.2%
16,COc1ccc(-c2cc(-c3c(O)c(OC)c4occc4c3OC)[nH]n2)cc1OC,36.2%
17,O=C1c2ccccc2-c2ncnc3cccc1c23,-4.9%
18,Nc1ccc(N2CCCCC2)cc1N1CCCCC1,34.3%
19,Cc1cc(=O)[nH]c(-n2nc(C)cc2C)n1,-16%
20,Fc1ccc(Br)cc1C1C=C(c2cccnc2)Nc2ncnn21 (stereo not drawn),10.9%
21,CCNc1nc(Oc2ccc(=O)n(-c3ccccc3)n2)nc(N2CCOCC2)n1,4.3%
22,c1ccc(Nc2nc(N3CCCCC3)nc(N3CCNCC3)n2)cc1,75.8% (active)
23,COc1ccc(OC)c(NS(=O)(=O)c2ccc(SC)cc2)c1,30.3%
24,O=P(O)(CCc1ccccc1)CN1CCCCC1,2.1%

row,SMILES,cytotoxicity
1,Cc1ccc(N2CCN(CC(O)COC3CCCCC3)CC2)cc1 (stereo not drawn),42.6%
2,Clc1ccc(-c2nc(NCCN3CCOCC3)c3ccccc3n2)cc1,40.9%
3,OC(CN1CCOCC1)CN(c1ccccc1)c1ccccc1 (stereo not drawn),-10.7%
4,O=C(CSC1=NCCS1)Nc1ccnc2ccccc12,-15.4%
5,CCOc1ccc2[nH]c(=O)c(CN(Cc3ccco3)C(=O)c3cccc(F)c3)cc2c1,82% (active)
6,COc1ccc(C(=O)OCCN2CCOCC2)cc1OC,-1.7%
7,O=C(N1CCOCC1)N1CCN(c2ccccn2)CC1,-19.2%
8,CCCCN(CC)S(=O)(=O)N1CCC(C(=O)NCc2ccc(F)cc2)CC1,-8.2%
9,CCS(=O)(=O)c1nnnn1-c1ccccc1S(C)(=O)=O,36.8%
10,O=C(NCc1ccoc1)c1ccc(NC(=O)c2ccccc2Cl)cc1,-12.8%
11,COc1ccccc1-c1cn(S(=O)(=O)c2ccc(F)cc2)nc1N,2%
12,CSc1ccc(-c2nnn(Cc3ccccn3)n2)cc1,-1.2%
13,Cc1cc(N2CCN(C(c3ccccc3)c3ccc(Cl)cc3)CC2)n2ncnc2n1 (stereo not drawn),8.1%
14,Oc1ccc2ccccc2c1/C=N/n1cnnc1,18.6%
15,COc1ccccc1OCC(O)Cn1c(Br)nc2c1c(=O)[nH]c(=O)n2C (stereo not drawn),-3.5%
16,c1ccc(CNc2ncnc3c2cnn3-c2ccccc2)cc1,36%
17,Cn1c(NCc2ccccc2)nc2c1c(=O)n(Cc1ccc(Br)cc1)c(=O)n2C,21.3%
18,Cc1ccc(CNS(=O)(=O)c2ccc3oc(C(=O)O)c(C)c3c2)cc1,1.5%
19,COc1ccc(/C(O)=C2/C(=O)C(=O)N(CCCC(=O)O)C2c2ccc(OC)c(OC)c2)cc1 (stereo not drawn),-0.6%
20,Nc1c(C(=O)NC2CCCCC2)c2nc3ccccc3nc2n1/N=C/c1ccco1,4.7%
21,Cc1sc2ncnc(Sc3nnnn3-c3ccccc3)c2c1C,101% (active)

# From PubChem BioAssay AID431 (Sanford-Burnham Center for Chemical Genomics, 2006)
